The values below come from PubChem BioAssay AID1508600 (Functional Genomics Laboratory (NCATS/FGL), 2020).

Among all 53,000 sequences or so, about 3,700 (7%) were called active. Many of the other results were omitted from the sample, so actives are more common in it than they were. Values without a mark were called inactive.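 The calls were made as follows: active = gene knockdowns whose robust z-score for IL-1 alpha signal is at least 2 or at most -2, so actives lie on both sides; inactive = the rest.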

The nature of the assay: Components of the Cytosolic LPS Sensing Pathway: Gene Identification via Genome-wide siRNA Screen.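 Also: robust z of the log signal after scaling to non-targeting control siRNA wells of the plate.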 As to conditions: RAW264.7 macrophages, IL-1a HTRF, actives lie on both sides, screened at 100 nM (by protocol), cells primed 5 h with Pam3CSK4 first. Put shortly:
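Read-out: IL-1a HTRF on supernatant, divided by plate negative-control median ×100, log-transformed and converted to robust z-score. Cells were RAW264.7 given 100 nM siRNA, Pam3CSK4-primed 5 hours, then LipidA-transfected 24 hour.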
(In general: Time-resolved FRET reads energy transfer from a long-lived donor to a nearby acceptor.)
GCAGAUCGCAAAAGAUCCUTT against Nppa: the z-score is 0.69.
The result for GGCUAUGCUUUUGUCCAGUTT against Raly reads -0.392.
The result for GGUGACUAGGAAGAACACGTT against Tmem9b reads 1.99; that for GGAUGUACACAGAAGGCCATT against Sucnr1, 3.47 (active).
In the case of GGCAUAGCCACUAAAAAAATT against Muc2 it was -0.832; in that of GGAGAAAGCAGAAAUUGAATT against Mfap1a, -1.31.
For the sequence GCUCAUUGAGUACAAGACCTT against Ndufs2, the z-score is 1.76.
The result for CGGAAUCAUUCGGAAUGAGTT against Capza3 reads -1.01; that for GCAGGCGAUAUAGAAGCAATT against Frg1, 0.475.
In the case of GCAUCGACAACCUCUCUAGTT against Hba-x it was 3.15 (active).
The result for GCUCGUUCUUCGACAUCUUTT against Stard3 reads -0.946; that for GCUAUCUCCACUCUGAGUCTT against Spryd4, -0.342; that for GGCAGACAAUCAAUGAAAUTT against Padi4, -0.451.
In the case of GCAUUGGACUCAUAAUUUUTT against Aadat, the z-score was 0.0399.
The result for GGUGUCAACAUUGCAUACUTT against Gatad2b reads 1.62; that for GGAACAGACAGAGAACACATT against Tgm6, 2.54 (active).
Regarding GGAAAUUGUCUUUGGCUUUTT against Otop1, the z-score is -0.0923.
As to GGAUGAACCAAGCUACUGCTT against Gba2, the z-score was -0.541.
The result for GGUGUCAGCGAAAAGCAGUTT against Ring1 reads -2.2 (active); that for GCUUGUUCAGGAAAUGAAATT against Tmcc3, -1.15; that for GUAUUAAGACCAAACAGAUTT against Olfr623, -0.497.
In the case of CCAUUGUGUGGUACUUAAATT against Mrm3 it was 0.448; in that of GGAAGUCAAGCAUAUUGCCTT against Sntb2, 3.04 (active).
In the case of CGUGGAUAUCAGAAAGCAATT against Cfhr2 it was -0.487; in that of GCACCCAUAUCAACGAGGUTT against Olfr924, 0.484.
For GCUGGCUGUUGGAUAAGUGTT against Olfr1112, the z-score was 2.45 (active).
In the case of GGAAUACAGAUUUUUCAGATT against Frmd6 it was -1.15.
As to CCUGUACCCGAACAUACCATT against Fabp12, the z-score is -1.06.
In the case of GGACUUCUCAUCCUAUUUATT against Iah1 it was -0.638.
Regarding GGAAGAGAAUCAAGAGCCATT against Lrrc10, the z-score was -2.65 (active).
The result for GGAAUUUUGGUAGGUUUUATT against Tlcd4 reads 1.36; that for GGCCUACAUUUUAAUUCAGTT against Tmem132c, -0.167; that for GCGAUAUUAACUAUGGAGATT against Gpr149, -0.601.
For the sequence GCUACAGAUUAGGGACAUATT against Pcdhb2, the z-score is 4.53 (active).
The result for GGUCAAUCUUUGGAGUAUUTT against Stk39 reads -0.129; that for CCCGGAAUGUUUAGUAUCGTT against Fermt1, -1.25.
The result for GGCCCAAGCUCAACACAAUTT against Aida reads 2.31 (active); that for GGGCUGUUUGUAGCAGAUUTT against Olfr1279, -1.12; that for GCCGUACGAAAAAUAAGCATT against Rps7, -0.402.
The result for GCAGAUUGCUCAGAUUACCTT against Brip1 reads 0.407; that for GCUCAUUAACGAGAAAGUGTT against Atxn7l2, -0.991; that for CCACUGUGUGACAUUAAAGTT against Metap2, -0.799.
Take GCUUCUAUUUUGGAUGAUGTT against Skint10: the z-score was -1.2.
As to GCAGUUGAGACAAUAUGUCTT against Trim31, the z-score was -1.8.
In the case of GGUUGUCGCCAGAAUCAAGTT against Slc9a3r2 it was 2.28 (active); in that of GGAGAUAAUCCUGAAUGGCTT against Hsd3b6, -1.18; in that of CCUCCACUUCGUGAGCGAATT against Xxylt1, -1.25.
The result for GGAUAAGUGGUCUGCACUATT against Ube2c reads -0.412; that for CGUAGUCGAUUCAGGAGAGTT against Gm10439, -0.356.
In the case of GCUUAUGAGAUGAGUGAAUTT against Ccdc43, the z-score is -0.209.
As to CCAACAAUGAUUAAUCAGCTT against Meis1, the z-score was -1.38.
In the case of GGAGGAACAGAAGAAACUCTT against Tma7 it was -0.0481; in that of GCAAACGACGAAAGUCCAATT against Usp49, -1.63.
In the case of GGCCAGUGGAGGAAUAUGATT against 1300017J02Rik it was -0.383; in that of GGGCAACGUAUUCACAUUATT against Manbal, 2.86 (active).
The result for CCACUAUUAAACUUCUCAATT against Pex3 reads 0.32.
For GGGAAUUUCCUGAAAUCCUTT against Mettl8, the z-score was -0.167.
The result for GGCUUGUUAAUGAAUGCACTT against Ankrd9 reads -0.894; that for GGCUGCUUAUAAAAUUUUCTT against Mipep, 0.398.
In the case of GGGAGAAGGUAAGUGCAUGTT against Golga7b it was -0.343; in that of CCAAUACUACAUAAUGUCUTT against Abcc12, -0.354; in that of GGUAACGAUGCUGGAAUUCTT against Sdcbp, 4.37 (active).
As for GGUAGUUCAGAUCUGAUUUTT against Svep1, the z-score is 0.599.
In the case of CGCCUCAUCAUCUCGAUUCTT against Cnga3 it was -1.63.
In the case of GCCAAAUACUUUUUUACCCTT against Slc38a2 it was 0.682.
In the case of CCUGAAAUGCUAAGACUACTT against Gm5142 it was 1.15.
For the sequence CCUAACACUAGUCUCAGAATT against Olfr873, the z-score was 0.192.
In the case of GGCCCUCAAUACCUGUGGUTT against Olfr690 it was -3.13 (active).
In the case of CCUCAUGCUAGCCUCAUGATT against Actg1 it was -0.214; in that of GUGGAAAUGUACUUCUCUGTT against Olfr257, 0.435.
The result for “GCGGUCAACUGGAAACUAATT against Dnaja3” reads 0.735; that for CCCAUUACGCAAAUUGUUCTT against Rin3, -2.31 (active); that for GGACUUCAGUUACAACCGGTT against Nr1h3, -0.174.
Consider GGUACGAAGAAGACAAAAATT against Tnfsf9, for which the z-score is -0.0411.
The result for GAUGGUGUCUAGUGAGAGCTT against Oxct2b reads -2.01 (active).
The result for GGUGUAACUGGGCUGCAUGTT against Avpi1 reads 0.269; that for GCUGUAAGCCAAUUAACAUTT against Emp1, 1.06; that for CGUUCAUAUAGAGAACUGUTT against Naip1, 0.699.
In the case of GGCUCAACGGCUUAGGGAATT against B3gat3 it was 1.42; in that of CGAGAAGAUAUUUAAAGAGTT against Myo10, -0.045; in that of GCCAACCCUGAAAACCCUUTT against Gc, -2.54 (active).
Take GGUACAGCUUAUGGAUUAATT against Pdgfra: the z-score is -0.193.
In the case of CCACUAUGAAUCGUGGUUCTT against Sp6 it was 0.731; in that of GCUUUUUGUGAAACUGGCCTT against Pstpip2, 0.191; in that of GCAUAAUAAGCCAAUUCUGTT against Med17, -0.355.
In the case of GGUUUUGUAGGAGUCUCUCTT against Vmn1r54 it was 0.247; in that of GGCUAAAUUAUUGCGCAAATT against C1qbp, 2.34 (active).
In the case of GGAACCUAACAGAGAAACATT against Prpsap2 it was -0.166.
Take CCUAGUAAUGUCCAUUGUGTT against Endod1: the z-score was 0.0364.
The result for GGAAAUGCGCCAUGAGUUGTT against Soga3 reads -0.124.
In the case of GGUACUUUCGCAUCCUGCATT against Rnaseh2b it was -0.397.
The result for GGUCAAGAAUGUAGCUGAUTT against Atp6v0d1 reads -1.87; that for GGAUAAGGACCUCUUCUCUTT against Ubl7, -1.41.
Turning to CCGAGCAGUAUGUGAACGUTT against Cela1, the z-score was 3.56 (active).
In the case of GGAUAUUGAUUGCUUUGUUTT against Uox it was 1.41; in that of GGUUGUUUAUGCUUUCUCUTT against Arhgap32, -0.766.
The result for GGUACAUCUUAGAGGCCAATT against Epo reads 2.66 (active).
The result for GGAUGUGACAUGAAUCCUGTT against Ankle1 reads -0.49; that for GGAACACCUACAGUAUAAATT against Cdc123, -0.39.
GGAUGAGUUGUCAUUGAUATT against Nck1: the z-score is 0.998.
Regarding GCUGUACGUUUGCACAUUCTT against Rc3h1, the z-score is -2.87 (active).
In the case of GGGUUACCUCCUGACUGUUTT against Olfr930 it was -1.9.
Consider GGCAGCCAAGAGAUUGAAUTT against Suclg2, for which the z-score is 1.09.
The result for CCCAAAGAUAGAGCUCUGUTT against Sec61a2 reads -1.94; that for GGAGCUGGAAGAGUGGUAUTT against Clta, -0.535; that for CCUACCUAUUUAUCAAAGATT against Sgms1, 0.977.
In the case of GGAAUGUGCCUAAGUUUGGTT against Ufc1 it was 1.08; in that of GGCAAAUGGAAAAUUCUGCTT against Rlim, 0.982.
